Consider 39 compounds from PubChem BioAssay (EPA / NIEHS).

Results filed as inconclusive are left out. Active and inactive are the calls of the source. How the source made its calls: active means hit-call score of the fitted dose curve at least 0.9, where 1 is the maximum; inconclusive means response in the unintended direction; inactive means score below 0.9.

Chain of Cellular tumor antigen p53 (Homo sapiens) (P04637 whole entry, looked up): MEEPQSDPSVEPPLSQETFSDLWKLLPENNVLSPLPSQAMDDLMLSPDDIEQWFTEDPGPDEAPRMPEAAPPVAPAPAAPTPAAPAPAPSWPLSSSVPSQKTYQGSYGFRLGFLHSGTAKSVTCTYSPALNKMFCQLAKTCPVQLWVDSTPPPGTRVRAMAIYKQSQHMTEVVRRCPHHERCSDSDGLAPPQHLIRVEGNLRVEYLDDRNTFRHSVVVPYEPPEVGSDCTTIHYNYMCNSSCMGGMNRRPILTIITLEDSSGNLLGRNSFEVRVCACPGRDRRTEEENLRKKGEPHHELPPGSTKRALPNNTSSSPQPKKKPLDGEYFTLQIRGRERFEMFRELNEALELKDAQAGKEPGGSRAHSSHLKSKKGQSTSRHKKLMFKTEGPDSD

The first assay concerns the target Cellular tumor antigen p53 (Homo sapiens) (UniProt P04637). Briefly: TOX21_p53_BLA_p2_ratio: Tox21 HCT-116 p53 Agonism Beta-lactamase Assay, Ratio, Phase 2 (AID 2283592). The essentials: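 Ratio endpoint: beta-lactamase cleavage of CCF4-AM, blue (460 nm) over green (530 nm). HCT116 reporter line; 16 h treatment, 37C; substrate 2 h RT.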
Turning to `CCC(C)(Oc1ccc(C2(c3ccc(OC(C)(CC)C(=O)O)cc3)CCCCC2)cc1)C(=O)O` (stereo not drawn), the outcome was inactive.

With `CN(C)CC[C@@H](c1ccc(Cl)cc1)c1ccccn1`, the result was inactive.

`O=C[C@H](O)[C@@H](O)[C@H](O[C@H]1O[C@H](CO)[C@@H](O[C@H]2O[C@H](CO)[C@@H](O)[C@H](O)[C@H]2O)[C@H](O)[C@H]1O)[C@H](O)CO`: the outcome was inactive.

Regarding `Cl/C(=C\n1cncn1)c1ccc(Cl)cc1Cl`, the result was inactive.

`CO/N=C(\C(=O)N[C@@H]1C(=O)N2C(C(=O)O)=C(C[N+]3(C)CCCC3)CS[C@H]12)c1csc(N)n1`: the outcome was inactive.

For the compound `Cc1cc(NC(=O)C2=C(O)c3ccccc3S(=O)(=O)N2C)no1`, the result was inactive.

With `COc1ccc(C=NNC(=O)c2ccncc2)c(C(=O)O)c1OC`, the outcome was inactive.

`CC(C)CCC[C@@H](C)[C@H]1CC[C@H]2[C@@H]3CC[C@@H]4C[C@H](O)CC[C@]4(C)[C@H]3CC[C@]12C`: the result was inactive.

As to `O=C1c2ccccc2C(=O)C1c1ccc(F)cc1`, the outcome was inactive.

For `CCN(CC)CCOC(=O)C1(c2ccccc2)CCCC1`, the result was inactive.

Regarding `Nc1ccc2cc(S(=O)(=O)O)ccc2c1`, the result was inactive.

As to `Brc1ccc(-c2ccccc2)cc1`, the result was inactive.

Consider `CCc1ccc(CC)cc1`, for which the outcome was inactive.

On to `C1CSCCS1`, for which the result was inactive.

`CCn1ccnc1CC1COc2ccccc2O1` (stereo not drawn): the outcome was inactive.

Consider `COc1ccc(C(=O)NCc2ccc(OCCN(C)C)cc2)cc1OC`, for which the result was inactive.

Turning to `CC(=O)CCC=C(C)CC/C=C(\C)CC/C=C(\C)CCC=C(C)C`, the outcome was inactive.

Take `O=C1NC(=O)[C@H]2[C@@H]1[C@@H]1C=C[C@H]2C1`: the result was inactive.

For the compound `Nc1cccc([N+](=O)[O-])c1`, the result was inactive.

In the case of `Nc1nc(-c2ccc([N+](=O)[O-])cc2)cs1`, the result was inactive.

Take `CCC(CO)(CO)CO`: the result was inactive.

In the case of `Brc1cc2ccccc2c2ccccc12`, the outcome was inactive.

With `Cc1c(N=C=O)cccc1N=C=O`, the result was inactive.

Take `CCc1ccc(C(=O)C(C)CN2CCCCC2)cc1` (stereo not drawn): the outcome was inactive.

Turning to `c1ccc2nccnc2c1`, the outcome was inactive.

On to `CC(=O)NC(=O)c1ccccc1O`, for which the result was inactive.

For the compound `C[C@@H]1CC[C@@]2(OC1)O[C@H]1C[C@H]3[C@@H]4CC[C@H]5C[C@@H](O)CC[C@]5(C)[C@H]4CC(=O)[C@]3(C)[C@H]1[C@@H]2C`, the outcome was inactive.

`CCCn1c(=O)[nH]c(=O)c2[nH]cnc21`: the outcome was inactive.

`C#CCN[C@@H]1CCc2ccccc21`: the outcome was inactive.

Consider `CCCCCCCCCCCCCCCCCl`, for which the result was inactive.

Take `O=C1CC[C@H](C(=O)N2CCCCC2)N1`: the result was inactive.

For the compound `CCCn1cc[n+](C)c1C`, the outcome was inactive.

`CN1CC(=O)N=C1N`: the outcome was inactive.

As for `c1cc2c3c(c1)ccc1cccc(c13)C2`, the outcome was inactive.

With `CCOC(=O)[C@H](CCc1ccccc1)N[C@@H](C)C(=O)N1CC2(C[C@H]1C(=O)O)SCCS2`, the result was inactive.

For `COc1cc(S(C)=O)ccc1-c1nc2ncccc2[nH]1` (stereo not drawn), the result was inactive.

For the compound `Cc1cccc(C)c1OCC(C)N` (stereo not drawn), the result was inactive.

Regarding `NS(=O)(=O)c1ccc(C(=O)O)cc1`, the result was inactive.

Take `CC(C)OC(=O)C(C(=O)OC(C)C)=C1SC=CS1`: the result was inactive.

A further assay shares this target. Briefly: TOX21_p53_BLA_p3_ratio: Tox21 HCT-116 p53 Agonism Beta-lactamase Assay, Ratio, Phase 3 (AID 2283596). The procedure, abridged: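 Cells were seeded at 4000/well, rested 5 h at 37C, then dosed with DMSO compound solutions (217-fold dilution) for 16 h. CCF4-AM substrate was loaded for 2 h at room temperature, and the 460/530 nm emission ratio was fitted for gain of signal versus DMSO.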
Take `CO/N=C(\C(=O)N[C@@H]1C(=O)N2C(C(=O)O)=C(C[N+]3(C)CCCC3)CS[C@H]12)c1csc(N)n1`: the result was inactive.

Consider `Brc1ccc(-c2ccccc2)cc1`, for which the outcome was inactive.

As for `CC(=O)CCC=C(C)CC/C=C(\C)CC/C=C(\C)CCC=C(C)C`, the result was inactive.

Turning to `Cc1cccc(C)c1OCC(C)N` (stereo not drawn), the outcome was inactive.

Test system in another assay: not listed separately
Put plainly: TOX21_p53_BLA_p4_viability: Viability Assessment in the Tox21 HCT-116 p53 Agonism Beta-lactamase Assay, Phase 4 (AID 2283597).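 Further: hits lower the luminescence signal meaning cytotoxicity.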 The essentials: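 Cytotoxicity was inferred from loss of CellTiter-Glo luminescence. HCT116 cells had been dosed with compounds after 5 h plating, incubated 16 h at 37C and 5% CO2, and exposed to the CCF4-AM substrate for 2 h.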
Turning to `CCC(C)(Oc1ccc(C2(c3ccc(OC(C)(CC)C(=O)O)cc3)CCCCC2)cc1)C(=O)O` (stereo not drawn), the compound was classed as inactive.

On to `CN(C)CC[C@@H](c1ccc(Cl)cc1)c1ccccn1`, for which the result was inactive.

On to `O=C[C@H](O)[C@@H](O)[C@H](O[C@H]1O[C@H](CO)[C@@H](O[C@H]2O[C@H](CO)[C@@H](O)[C@H](O)[C@H]2O)[C@H](O)[C@H]1O)[C@H](O)CO`, for which the compound was classed as inactive.

Take `Cl/C(=C\n1cncn1)c1ccc(Cl)cc1Cl`: the outcome was inactive.

For `Cc1cc(NC(=O)C2=C(O)c3ccccc3S(=O)(=O)N2C)no1`, the outcome was inactive.

Take `COc1ccc(C=NNC(=O)c2ccncc2)c(C(=O)O)c1OC`: the compound was called inactive.

Consider `CC(C)CCC[C@@H](C)[C@H]1CC[C@H]2[C@@H]3CC[C@@H]4C[C@H](O)CC[C@]4(C)[C@H]3CC[C@]12C`, for which the result was inactive.

On to `O=C1c2ccccc2C(=O)C1c1ccc(F)cc1`, for which the result was inactive.

As for `CCN(CC)CCOC(=O)C1(c2ccccc2)CCCC1`, the compound was classed as inactive.

Regarding `Nc1ccc2cc(S(=O)(=O)O)ccc2c1`, the call was inactive.

Regarding `CCc1ccc(CC)cc1`, the call was inactive.

`C1CSCCS1`: the result was inactive.

As to `CCn1ccnc1CC1COc2ccccc2O1` (stereo not drawn), the outcome was inactive.

With `COc1ccc(C(=O)NCc2ccc(OCCN(C)C)cc2)cc1OC`, the compound was classed as inactive.

For `O=C1NC(=O)[C@H]2[C@@H]1[C@@H]1C=C[C@H]2C1`, the outcome was inactive.

Consider `Nc1cccc([N+](=O)[O-])c1`, for which the result was inactive.

Regarding `Nc1nc(-c2ccc([N+](=O)[O-])cc2)cs1`, the compound was classed as inactive.

`CCC(CO)(CO)CO`: the compound was called inactive.

As to `Brc1cc2ccccc2c2ccccc12`, the compound was classed as inactive.

In the case of `Cc1c(N=C=O)cccc1N=C=O`, the compound was classed as inactive.

With `CCc1ccc(C(=O)C(C)CN2CCCCC2)cc1` (stereo not drawn), the compound was called inactive.

Consider `c1ccc2nccnc2c1`, for which the compound was classed as inactive.

Consider `CC(=O)NC(=O)c1ccccc1O`, for which the result was inactive.

Regarding `C[C@@H]1CC[C@@]2(OC1)O[C@H]1C[C@H]3[C@@H]4CC[C@H]5C[C@@H](O)CC[C@]5(C)[C@H]4CC(=O)[C@]3(C)[C@H]1[C@@H]2C`, the outcome was inactive.

For the compound `CCCn1c(=O)[nH]c(=O)c2[nH]cnc21`, the call was inactive.

`C#CCN[C@@H]1CCc2ccccc21`: the compound was classed as inactive.

As for `CCCCCCCCCCCCCCCCCl`, the outcome was inactive.

Regarding `O=C1CC[C@H](C(=O)N2CCCCC2)N1`, the result was inactive.

In the case of `CCCn1cc[n+](C)c1C`, the compound was classed as inactive.

Take `CN1CC(=O)N=C1N`: the outcome was inactive.

For `c1cc2c3c(c1)ccc1cccc(c13)C2`, the call was inactive.

Turning to `CCOC(=O)[C@H](CCc1ccccc1)N[C@@H](C)C(=O)N1CC2(C[C@H]1C(=O)O)SCCS2`, the compound was classed as inactive.

Consider `COc1cc(S(C)=O)ccc1-c1nc2ncccc2[nH]1` (stereo not drawn), for which the outcome was inactive.

`NS(=O)(=O)c1ccc(C(=O)O)cc1`: the outcome was inactive.

In the case of `CC(C)OC(=O)C(C(=O)OC(C)C)=C1SC=CS1`, the result was inactive.
